# The list is not random: actives were taken first. Their share in the collection is about 5.7%.
# GLP-1R agonist: qHTS of GLP-1 Receptor Agonists; actives 0.007% (n = 380,000); AID 624172, 2012; Potency, µM (highest dose often 45.6 µM), for the others: at the top dose activation, hits mostly activators; HEK293 GLP-1R CRE-luciferase, luminescence, 4-6 h; cells express a hypersensitive GLP-1R form; further: potency means the concentration at half of the fitted maximal effect; % of control where 0% means no effect
# Target sequence (P43220 whole entry, looked up): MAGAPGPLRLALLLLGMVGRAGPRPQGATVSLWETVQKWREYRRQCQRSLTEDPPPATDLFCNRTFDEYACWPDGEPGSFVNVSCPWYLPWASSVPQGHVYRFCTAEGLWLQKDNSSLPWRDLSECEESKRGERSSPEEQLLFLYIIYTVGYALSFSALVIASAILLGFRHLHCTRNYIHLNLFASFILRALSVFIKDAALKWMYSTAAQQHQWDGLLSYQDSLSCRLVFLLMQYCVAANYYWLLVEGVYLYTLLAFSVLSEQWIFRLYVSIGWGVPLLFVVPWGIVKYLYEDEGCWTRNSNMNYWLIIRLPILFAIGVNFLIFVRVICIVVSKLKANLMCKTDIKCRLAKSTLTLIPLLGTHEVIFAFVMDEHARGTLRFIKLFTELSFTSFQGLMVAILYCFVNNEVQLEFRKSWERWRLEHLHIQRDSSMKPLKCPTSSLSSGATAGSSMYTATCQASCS
# HEK293 tox: qHTS of GLP-1 Receptor Inverse Agonists: Cytotox Screen. HEK293 cAMP-luciferase reporter cells, luminescence, 24 h. actives 0.13% (n = 410,000). Potency, µM (top dose mostly 38.3 µM), without a hit: top-dose activity change, negative = inhibition, actives largely listed as inhibitors;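 further: loss of luciferase light is scored as toxicity; potency means the concentration at half of the fitted maximal effect; on the % scale 0 is the no-effect control and ±100 the full control effect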
#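 Cells in DMEM/10% Nu serum/1% pen-strep, 1536-well format. Pre-incubated 12 h, dosed with 23 nL compound, incubated a further 24 h. Luciferase detection, 12 min at room temp, luminescence.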
# GLP-1R inv ag: qHTS of GLP-1 Receptor Inverse Agonists (Inhibition Mode); HEK293 GLP-1R CRE-luciferase, luminescence, 24 h; GLP-1R form is constitutively active; Potency, µM (highest dose often 38.3 µM), for the others: at the top dose activity change, negative = inhibition, hits mostly inhibitors; actives 1.6% (n = 410,000); AID 624417, 2012; further: potency means the concentration at half of the fitted maximal effect; on the % scale 0 is the no-effect control and ±100 the full control effect; nearly all actives have a fitted effect of over 55% in size
#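 qHTS in 1536-well format: reporter HEK293 cells expressing constitutive GLP-1R activity in DMEM + 10% Nu serum, 24 hr with compounds at 37 deg C, luminescence read after 12 min with detection reagent.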
# ClpP mod: qHTS Assay for Activators of ClpP; ATP-dependent Clp protease proteolytic subunit (Bacillus subtilis (strain 168)), P80244; actives 1.9% (n = 340,000); Potency, µM (top dose mostly 57.5 µM), without a hit: at the top dose activity change, negative = active; purified B. subtilis ClpP, FRET peptide cleavage, 20 min; AID 651965, 2013; active means well fitted falling curve with a large enough effect; inconclusive means small, poorly fitted or top-dose-only effect; inactive means no such curve, though single readings can be large or run the other way; further: potency means the concentration at half of the fitted maximal effect; the source files actives as falling curves though it sought activators and does not explain the sign; nearly all actives have a fitted effect of over 65% in size
# Target sequence (P80244 whole entry, looked up): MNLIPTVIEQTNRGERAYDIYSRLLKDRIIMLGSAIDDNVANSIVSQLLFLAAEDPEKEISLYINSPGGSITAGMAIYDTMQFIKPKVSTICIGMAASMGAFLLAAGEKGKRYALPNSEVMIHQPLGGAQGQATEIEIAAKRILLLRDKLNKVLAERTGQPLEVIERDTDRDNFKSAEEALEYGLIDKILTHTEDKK
#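 ClpP 10 microg/mL final, pH 8 Tris/KCl buffer with BSA, glycerol, Tween-20; compound pinned in; FRET-FV substrate; RT 20 min; Ex320/Em430; ΔFRET vs ADEP 5.8 microM, DMSO, no enzyme.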
# DRD3 agonist: qHTS of D3 Dopamine Receptor Agonist: qHTS; D(3) dopamine receptor (Homo sapiens), P35462; max activation, %; D3R DiscoveRx beta-arrestin cells, luminescence, 90 min; actives 0.58% (n = 410,000); in the data active means max activation above about 30%; further: 0% is about no effect
#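 Agonist mode: compounds and dopamine controls were applied to plated cells for 90 min at 37 degrees C after an overnight attachment at 1500 cells/well. Luminescent read-out followed 30 - 60 minutes at room temperature with DiscoveRx detection reagent.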
# D3 antag: qHTS of D3 Dopamine Receptor Antagonist: qHTS | D(3) dopamine receptor (Homo sapiens), P35462 | D3R cells, DiscoveRx beta-arrestin luminescence, antagonist mode; stronger effect = lower value | max response, negative = inhibition, % | actives 2.5% (n = 360,000); in the data active means max response below about -50%; inconclusive means no clear call, values can overlap the other calls; further: on the % scale 0 is the no-effect control and ±100 the full control effect
#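 Cells expressing the human receptor were seeded at 1500 cells/well, incubated overnight at 37 degrees C in 5% CO2, then exposed to library compounds with dopamine controls for 90 minutes at 37 degrees C before luminescent detection.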
# * marks the source's active call; other numbers are inactive results; ? = inconclusive; . = no result given. Unless noted, the call rests on the fitted dose curve; in most records, active means well fitted curve in the direction sought with a large enough effect; inconclusive means small, poorly fitted or top-dose-only effect, or another doubt; inactive means no such curve, though single readings can be large; an effect the other way counts as inactive or inconclusive.
SMILES,GLP-1R agonist,HEK293 tox,GLP-1R inv ag,ClpP mod,DRD3 agonist,D3 antag
CC(C)(O)C(=O)NN(Cc1ccccc1)c1ccccc1,1.2%,0.7%,-5.7%,.,1.7,5.2
Cc1oc2c(C)c3oc(=O)c4c(c3cc2c1C)CCCC4,7.5%,2.3%,14.5%,-7.5%,31.8*,25.7
C[N+](C)(CCCCCI)c1ccc(/C=C/c2nc3ccccc3s2)cc1,.,.,.,1.9%,.,.
O=C(NCc1ccccc1Cl)c1cnc(N2CCCCC2)c2ccccc12,.,8.0%,?,31.6µM*,-6.1,.
CN1CCN(C(=O)c2cc3nc(-c4ccc(F)cc4)cc(C(F)(F)F)n3n2)CC1,6.9%,-7.7%,16.2%,-6.4%,0.9,-52.2*
CCN(CC)c1ccc(C2Nc3cccc4cccc(c34)N2)cc1,-1.9%,-18.7%,5.6%,.,8.1,-14.4
COc1ccccc1C(=O)NCCN1CCN(c2ccccc2)CC1,-2.7%,-2.4%,-23.0%,-3.5%,41.7*,0.0
CO[C@H]1CN(C)C(=O)c2ccc(NC(=O)c3ccc4c(c3)OCO4)cc2OC[C@H](C)N(CC2CC2)C[C@@H]1C,.,1.1%,-4.0%,-1.9%,-7.8,-9.3
CCOC(=O)Cc1csc(NC(=O)c2cc(C)c(C)s2)n1,0.9%,-1.9%,?,28.2µM*,3.6,2.5
O=C(Nc1ccc(S(=O)(=O)N2CCCCC2)cc1)c1ccc(CN2CCc3ccccc3C2)cc1,-4.4%,78.9%,?,?,-14.0,-21.8
Cc1cccc(N(C(=O)C(F)(F)F)C(C(=O)NC2CCCCC2)c2cccs2)c1 (stereo not drawn),-3.0%,-8.4%,0.0%,2.3%,-0.6,-20.3
O=C1CS/C(=N\N=C\c2ccco2)N1c1ccccc1,16.2%,-2.2%,29.4%,.,-0.2,1.8
CCCCCCCCNS(=O)(=O)CCNCc1ccccc1OC,-0.3%,-7.5%,?,-1.0%,-14.2,-51.3*
CC(=O)N(c1cccc(Br)c1)C1C=CS(=O)(=O)C1 (stereo not drawn),-5.6%,-1.9%,17.7%,1.2%,-14.8,-66.9*
O=C(O)c1cc(NCc2ccc(F)cc2)ccc1N1CCOCC1,6.1%,-10.5%,-7.4%,31.6µM*,-8.3,9.2
COc1ccc2sc(N(CCCN(C)C)C(=O)c3ccc(C(=O)c4ccccc4)cc3)nc2c1,-2.4%,?,7.08µM*,0.7%,-17.2,?
O=C(OCC(=O)C12CC3CC(CC(C3)C1)C2)c1ccc(O)cc1O,22.7%,?,11.2µM*,.,-13.6,-11.3
CCOC(=O)c1c(C)n(C)c2ccc(OC)c(NC(=O)CN3CCSCC3)c12,-1.2%,-8.2%,-2.8%,0.6%,0.1,-21.1
CC(Oc1cccc(Cl)c1)C(=O)NCc1ccc(S(N)(=O)=O)cc1 (stereo not drawn),-2.0%,-8.8%,13.0%,-1.3%,-1.2,2.2
CCCCn1c(NC(=O)c2ccccc2Cl)c(C#N)c2nc3ccccc3nc21,-4.0%,464.7%,5.62µM*,-21.4%,3.9,?
Clc1ccc(C2=C3CCCCn4c(-c5ccccc5)c[n+](c43)C2)cc1,-26.3%,-20.6%,?,10µM*,1.8,7.9
Cc1[nH]n2c(=O)cc(-c3ccc([N+](=O)[O-])cc3)nc2c1-c1ccccc1,-12.0%,?,?,1.5%,-6.7,-80.8*
Cc1ccc(C(=O)c2sc(Nc3ccc(F)cc3)nc2N)c(C)c1,.,-12.7%,5.01µM*,-3.2%,-21.4,.
COc1ccc(S(=O)(=O)Nc2cc(C)ccn2)cc1,9.9%,4.9%,-2.9%,14.1µM*,3.0,-16.1
COc1ccc(-c2ccc(-c3cc(=O)oc4cc(OC)c(OC)c(OC)c34)cc2)cc1OC,17.0%,-0.7%,13.7%,?,34.1*,2.7
SMILES,GLP-1R agonist,HEK293 tox,GLP-1R inv ag,ClpP mod,DRD3 agonist,D3 antag
CCOc1ccc(-c2[nH]nc3c2C(c2cccnc2)C(C#N)=C(N)O3)cc1 (stereo not drawn),16.3%,-15.2%,5.6%,1.2%,-1.3,-51.0*
COC(CNC(=O)c1ccc(N2CCCC2=O)cc1)OC,-2.1%,29.2%,8.5%,-0.8%,0.7,-50.9*
Cc1ccccc1NC1=NC(=S)N(c2ccccc2)C12CCOC(C)(C)C2 (stereo not drawn),-10.2%,-11.0%,-5.6%,1.2%,0.2,16.8
O=[N+]([O-])c1cccnc1S(=O)(=O)c1ccccc1,-6.0%,?,?,.,-8.6,-73.6*
CO[C@H]1C=CO[C@@]2(C)Oc3c(C)c(O)c4c(O)c(c5c(c4c3C2=O)=NC2(CCN(CC(C)C)CC2)N=5)NC(=O)/C(C)=C\C=C/[C@H](C)[C@H](O)[C@@H](C)[C@@H](O)[C@@H](C)[C@H](OC(C)=O)[C@@H]1C,.,.,.,.,7.9,.
CN(C)c1ccc(/C=C2\CCc3ccccc32)cc1,.,.,.,4.3%,.,.
O=C(NCC1CCCO1)c1ccccc1OCc1ccc(F)cc1 (stereo not drawn),16.4%,3.9%,?,0.6%,-5.2,-65.9*
COc1ccc(OC)c(CN2C(=O)c3ccccc3C2c2nnnn2-c2c(C)cccc2C)c1 (stereo not drawn),-2.7%,1.2%,9.1%,-0.5%,-6.0,0.0
CCOP(=O)(c1ccccc1)c1nc(-c2ccccc2Cl)oc1N1CCCCC1 (stereo not drawn),4.5%,-15.1%,?,20µM*,0.2,-72.8*
Cc1ccc(-n2c(=O)c3c(cnn3C)n(CC(=O)Nc3cccc(C)c3)c2=O)cc1,.,0.6%,9.7%,-3.7%,-6.7,.
COc1ccccc1C(=O)NC(CCSC)C(=O)NNC(=O)c1ccccc1O (stereo not drawn),-5.8%,4.1%,?,?,1.6,-6.2
Fc1ccc(Nc2cncc(-c3ccsc3)c2)cc1Cl,7.6%,-10.0%,13.0%,-6.0%,-13.5,-51.9*
O=C(CCCN1CCN(c2ccc(F)cc2)CC1)NC1c2ccccc2CSc2ccccc21 (stereo not drawn),7.3%,.,.,.,-23.8,.
COc1ccccc1NC(=O)N(CCN(C)C)Cc1cc2cc(C)ccc2[nH]c1=O,-0.2%,-12.0%,?,-17.6%,-3.1,25.2
O=S1(=O)N=C(Nc2nc3c(s2)CCCC3)c2ccccc21,-33.1%,?,4.47µM*,-2.2%,-4.5,-4.9
CC(=O)Nc1ccc(-c2noc(-c3csc([C@@H]4C[C@H](O)[C@@H](CO)O4)n3)n2)cc1,-4.7%,3.3%,0.8%,-4.7%,6.4,-7.4
O=C(Nc1cc(Cl)cc(Cl)c1)c1ccc(F)c(S(=O)(=O)NC2CCCCC2)c1,.,?,?,-10.5%,-9.8,.
